# Laboratory results: the supplement of paper PMC10849652
# The full data set covers some 8,800 targets. This sample favours those with a hit. About 0.5% of all pairs of compound and target were hits. A number with no mark means an inactive call.
# Experiments:
# Experiment in all cases: log2 fold change, soluble protein after heating vs DMSO (PISA); higher = thermal stabilisation; K562 lysate, 10 uM; active = over 0.2 and 3.5 SD of the protein, either way, in both replicates (recomputed)
# alvocidib = compound: CN1CC[C@H](c2c(O)cc(O)c3c(=O)cc(-c4ccccc4Cl)oc23)[C@H](O)C1 [alvocidib]
# Outline: (§1)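 Pellets of K562 cells were dounce-homogenised in PBS pH 7.4 with 1 mM MgCl2, and the crude extract was held at 1 mg/mL protein for a 30 min treatment with 10 μM compound. Aliquots were heated for 3 min over 48°C-58°C and pooled before NP-40 was added to 0.5% at 4°C. The supernatant from 21,000xg for 90 min was quantified by TMTpro 16plex LC-MS/MS with channel sums equalised. Values are reported from duplicates as log-two fold change in thermal stability relative to solvent controls.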
# Tubastatin A = compound: CN1CCc2c(c3ccccc3n2Cc2ccc(C(=O)NO)cc2)C1 [Tubastatin A]
# Outline: as §1
# [1] = compound: CNC(=O)C1=CC=CC=C1NC2=NC(=NC=C2Cl)NC3=C(C=C(C=C3)N4CCOCC4)OC
# Outline: as §1
# defactinib = compound: CNC(=O)c1ccc(Nc2ncc(C(F)(F)F)c(NCc3nccnc3N(C)S(C)(=O)=O)n2)cc1 [defactinib]
# Outline: as §1
# [2] = compound: CNc1nc(-c2ccc3c(N)n[nH]c3c2)cc(N2C[C@@H](C(=O)NC3CCCCC3)CC[C@H]2C)n1
# Outline: as §1
# encorafenib = compound: COC(=O)N[C@@H](C)CNc1nccc(-c2cn(C(C)C)nc2-c2cc(Cl)cc(NS(C)(=O)=O)c2F)n1 [encorafenib]
# Outline: as §1
# [3] = compound: COC(=O)[C@H](CCSC)NC(=O)C1=C(C=C(C=C1)NC[C@H](CS)N)C2=CC=CC=C2
# Outline: as §1
# alisertib = compound: COc1cc(Nc2ncc3c(n2)-c2ccc(Cl)cc2C(c2c(F)cccc2OC)=NC3)ccc1C(=O)O [alisertib]
# Outline: as §1
# [4] = compound: COc1cc2nc(-c3cc(F)ccc3O)nc(N[C@@H]3CNC[C@H]3C(C)(C)O)c2cc1OC
# Outline: as §1
# gefitinib = compound: COc1cc2ncnc(Nc3ccc(F)c(Cl)c3)c2cc1OCCCN1CCOCC1 [gefitinib]
# Outline: as §1
# lapatinib = compound: CS(=O)(=O)CCNCc1ccc(-c2ccc3ncnc(Nc4ccc(OCc5cccc(F)c5)c(Cl)c4)c3c2)o1 [lapatinib]
# Outline: as §1
# pictilisib = compound: CS(=O)(=O)N1CCN(Cc2cc3nc(-c4cccc5[nH]ncc45)nc(N4CCOCC4)c3s2)CC1 [pictilisib]
# Outline: as §1
# crizotinib = compound: C[C@@H](Oc1cc(-c2cnn(C3CCNCC3)c2)cnc1N)c1c(Cl)ccc(F)c1Cl [crizotinib]
# Outline: as §1
# [5] = compound: C[C@H](C1=CC=C(C=C1)C(=O)NC2=C3C=CNC3=NC=C2)N
# Outline: as §1
# duvelisib = compound: C[C@H](Nc1ncnc2nc[nH]c12)c1cc2cccc(Cl)c2c(=O)n1-c1ccccc1 [duvelisib]
# Outline: as §1
# gandotinib = compound: Cc1cc(Nc2cc(CN3CCOCC3)c3nc(C)c(Cc4ccc(Cl)cc4F)n3n2)n[nH]1 [gandotinib]
# Outline: as §1
# tozasertib = compound: Cc1cc(Nc2cc(N3CCN(C)CC3)nc(Sc3ccc(NC(=O)C4CC4)cc3)n2)n[nH]1 [tozasertib]
# Outline: as §1
# doramapimod = compound: Cc1ccc(-n2nc(C(C)(C)C)cc2NC(=O)Nc2ccc(OCCN3CCOCC3)c3ccccc23)cc1 [doramapimod]
# Outline: as §1
# bafetinib = compound: Cc1ccc(NC(=O)c2ccc(CN3CC[C@H](N(C)C)C3)c(C(F)(F)F)c2)cc1Nc1nccc(-c2cncnc2)n1 [bafetinib]
# Outline: as §1
# [6] = compound: Cc1cccc(CC(=O)N2CCc3c2ccc(-c2cn(C)c4ncnc(N)c24)c3F)n1
# Outline: as §1
# Chain of UniProt Q5RI15 (Q5RI15 whole entry, looked up): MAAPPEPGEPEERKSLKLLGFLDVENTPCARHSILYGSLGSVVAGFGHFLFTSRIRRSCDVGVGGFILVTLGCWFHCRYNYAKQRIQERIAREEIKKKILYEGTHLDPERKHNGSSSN
# Chain of UniProt Q92466 (Q92466 whole entry, looked up): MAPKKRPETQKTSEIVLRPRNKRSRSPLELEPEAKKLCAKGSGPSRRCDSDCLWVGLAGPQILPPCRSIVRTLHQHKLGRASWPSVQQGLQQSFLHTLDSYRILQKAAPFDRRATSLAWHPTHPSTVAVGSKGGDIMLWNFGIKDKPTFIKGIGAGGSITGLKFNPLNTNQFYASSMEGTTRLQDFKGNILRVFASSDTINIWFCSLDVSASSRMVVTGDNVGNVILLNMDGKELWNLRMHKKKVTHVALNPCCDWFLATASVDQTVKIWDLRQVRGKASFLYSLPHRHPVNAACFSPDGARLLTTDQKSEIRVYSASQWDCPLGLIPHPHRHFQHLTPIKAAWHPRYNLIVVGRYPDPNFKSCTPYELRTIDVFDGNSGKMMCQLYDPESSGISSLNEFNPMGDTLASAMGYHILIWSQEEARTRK
# Chain of UniProt Q13057 (Q13057 whole entry, looked up): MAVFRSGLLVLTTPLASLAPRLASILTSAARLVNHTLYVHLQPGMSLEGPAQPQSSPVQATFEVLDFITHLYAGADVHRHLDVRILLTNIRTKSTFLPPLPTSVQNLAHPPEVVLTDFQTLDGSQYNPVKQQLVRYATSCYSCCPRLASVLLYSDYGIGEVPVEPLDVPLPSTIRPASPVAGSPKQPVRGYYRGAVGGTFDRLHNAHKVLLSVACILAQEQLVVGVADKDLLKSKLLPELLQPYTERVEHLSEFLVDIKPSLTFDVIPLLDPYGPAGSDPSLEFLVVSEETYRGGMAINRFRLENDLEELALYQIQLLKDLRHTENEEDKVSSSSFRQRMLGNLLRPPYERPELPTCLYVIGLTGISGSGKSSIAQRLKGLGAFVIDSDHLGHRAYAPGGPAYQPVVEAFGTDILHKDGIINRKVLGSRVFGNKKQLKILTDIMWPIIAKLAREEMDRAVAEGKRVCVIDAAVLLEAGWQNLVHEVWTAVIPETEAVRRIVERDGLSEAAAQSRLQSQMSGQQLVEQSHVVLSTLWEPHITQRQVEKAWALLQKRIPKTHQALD
# Chain of UniProt Q9H4E7 (Q9H4E7 whole entry, looked up): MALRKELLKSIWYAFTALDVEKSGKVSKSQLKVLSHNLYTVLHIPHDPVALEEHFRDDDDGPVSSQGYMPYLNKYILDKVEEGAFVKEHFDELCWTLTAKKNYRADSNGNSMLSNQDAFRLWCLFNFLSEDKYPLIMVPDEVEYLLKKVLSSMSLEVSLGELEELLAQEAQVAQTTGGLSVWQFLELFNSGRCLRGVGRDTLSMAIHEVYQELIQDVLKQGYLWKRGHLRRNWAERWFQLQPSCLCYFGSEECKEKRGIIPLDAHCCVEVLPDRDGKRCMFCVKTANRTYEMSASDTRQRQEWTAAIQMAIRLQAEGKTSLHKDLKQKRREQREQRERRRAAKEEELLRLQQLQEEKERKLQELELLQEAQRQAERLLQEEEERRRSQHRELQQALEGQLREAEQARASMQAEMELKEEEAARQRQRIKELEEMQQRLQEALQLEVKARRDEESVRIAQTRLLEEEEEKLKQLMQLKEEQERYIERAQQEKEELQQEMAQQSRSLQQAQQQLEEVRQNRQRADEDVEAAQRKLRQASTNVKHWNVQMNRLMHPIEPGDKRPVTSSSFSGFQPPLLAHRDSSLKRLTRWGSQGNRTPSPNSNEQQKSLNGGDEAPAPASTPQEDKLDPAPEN
# Chain of UniProt O14757 (O14757 whole entry, looked up): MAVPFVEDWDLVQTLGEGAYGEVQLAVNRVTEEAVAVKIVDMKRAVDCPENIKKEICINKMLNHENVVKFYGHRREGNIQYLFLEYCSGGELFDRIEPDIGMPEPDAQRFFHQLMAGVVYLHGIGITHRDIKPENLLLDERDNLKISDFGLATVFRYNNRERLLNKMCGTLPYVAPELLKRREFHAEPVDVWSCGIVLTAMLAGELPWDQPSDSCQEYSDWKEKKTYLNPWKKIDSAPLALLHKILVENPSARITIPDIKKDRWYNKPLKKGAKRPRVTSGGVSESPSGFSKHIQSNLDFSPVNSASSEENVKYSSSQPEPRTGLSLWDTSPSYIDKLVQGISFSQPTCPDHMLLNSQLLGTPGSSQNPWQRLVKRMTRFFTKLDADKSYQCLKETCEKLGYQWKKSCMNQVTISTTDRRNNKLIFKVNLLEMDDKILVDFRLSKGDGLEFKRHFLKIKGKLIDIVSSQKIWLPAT
# Chain of UniProt Q9BQ75 (Q9BQ75 whole entry, looked up): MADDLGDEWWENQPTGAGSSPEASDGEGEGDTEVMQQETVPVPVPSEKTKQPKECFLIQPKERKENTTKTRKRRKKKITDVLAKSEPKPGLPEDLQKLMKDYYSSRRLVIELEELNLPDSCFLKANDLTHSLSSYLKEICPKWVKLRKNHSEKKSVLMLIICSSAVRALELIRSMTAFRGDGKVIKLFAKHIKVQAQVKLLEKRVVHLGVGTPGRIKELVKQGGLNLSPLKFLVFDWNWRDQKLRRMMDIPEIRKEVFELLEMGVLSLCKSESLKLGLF
# Chain of UniProt Q9NRF8 (Q9NRF8 whole entry, looked up): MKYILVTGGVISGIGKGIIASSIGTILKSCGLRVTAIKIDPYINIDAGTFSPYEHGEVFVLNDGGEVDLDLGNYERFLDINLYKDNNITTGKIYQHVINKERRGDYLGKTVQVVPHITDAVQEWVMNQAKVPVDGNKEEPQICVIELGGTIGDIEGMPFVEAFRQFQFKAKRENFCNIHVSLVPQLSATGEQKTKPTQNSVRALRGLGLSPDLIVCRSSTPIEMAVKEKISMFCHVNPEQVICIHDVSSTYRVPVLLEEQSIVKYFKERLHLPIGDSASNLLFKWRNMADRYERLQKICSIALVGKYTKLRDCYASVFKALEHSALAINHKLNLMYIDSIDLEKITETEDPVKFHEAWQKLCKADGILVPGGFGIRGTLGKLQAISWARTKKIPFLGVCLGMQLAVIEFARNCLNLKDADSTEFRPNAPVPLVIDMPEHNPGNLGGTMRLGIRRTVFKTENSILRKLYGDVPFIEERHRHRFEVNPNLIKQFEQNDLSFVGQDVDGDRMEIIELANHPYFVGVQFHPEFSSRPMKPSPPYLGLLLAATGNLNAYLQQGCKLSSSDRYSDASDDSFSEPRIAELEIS
# Chain of UniProt Q8TDD1 (Q8TDD1 whole entry, looked up): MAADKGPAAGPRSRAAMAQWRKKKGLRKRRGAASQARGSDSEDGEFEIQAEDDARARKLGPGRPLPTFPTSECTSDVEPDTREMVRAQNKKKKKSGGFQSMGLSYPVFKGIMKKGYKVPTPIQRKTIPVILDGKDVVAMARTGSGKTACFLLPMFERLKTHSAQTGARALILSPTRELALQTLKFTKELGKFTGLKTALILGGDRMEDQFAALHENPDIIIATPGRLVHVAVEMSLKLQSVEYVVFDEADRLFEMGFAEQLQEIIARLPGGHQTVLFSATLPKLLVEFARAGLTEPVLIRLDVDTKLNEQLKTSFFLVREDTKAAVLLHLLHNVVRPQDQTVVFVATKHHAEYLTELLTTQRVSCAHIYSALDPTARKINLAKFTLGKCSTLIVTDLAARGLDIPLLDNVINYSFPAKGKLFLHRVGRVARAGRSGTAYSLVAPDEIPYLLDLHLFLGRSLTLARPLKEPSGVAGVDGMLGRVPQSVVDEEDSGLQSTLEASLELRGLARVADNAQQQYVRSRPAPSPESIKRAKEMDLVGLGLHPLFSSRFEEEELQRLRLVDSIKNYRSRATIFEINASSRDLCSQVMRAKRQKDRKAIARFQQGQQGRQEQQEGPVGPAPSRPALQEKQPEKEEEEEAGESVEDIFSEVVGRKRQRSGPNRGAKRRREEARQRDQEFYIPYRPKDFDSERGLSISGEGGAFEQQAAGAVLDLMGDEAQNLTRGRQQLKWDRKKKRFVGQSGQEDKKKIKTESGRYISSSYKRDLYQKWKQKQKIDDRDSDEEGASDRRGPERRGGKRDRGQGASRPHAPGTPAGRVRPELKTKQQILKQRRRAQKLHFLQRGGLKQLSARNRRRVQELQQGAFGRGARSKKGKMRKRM
# Chain of UniProt O75911 (O75911 whole entry, looked up): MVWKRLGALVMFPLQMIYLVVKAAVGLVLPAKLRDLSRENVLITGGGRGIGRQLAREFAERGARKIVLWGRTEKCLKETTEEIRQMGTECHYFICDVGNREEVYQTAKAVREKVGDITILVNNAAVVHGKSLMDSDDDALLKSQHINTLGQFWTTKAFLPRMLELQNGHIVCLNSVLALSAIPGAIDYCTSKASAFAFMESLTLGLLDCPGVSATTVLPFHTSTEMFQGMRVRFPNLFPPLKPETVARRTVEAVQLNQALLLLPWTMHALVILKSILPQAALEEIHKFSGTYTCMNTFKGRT
# Chain of UniProt Q9H3Z4 (Q9H3Z4 whole entry, looked up): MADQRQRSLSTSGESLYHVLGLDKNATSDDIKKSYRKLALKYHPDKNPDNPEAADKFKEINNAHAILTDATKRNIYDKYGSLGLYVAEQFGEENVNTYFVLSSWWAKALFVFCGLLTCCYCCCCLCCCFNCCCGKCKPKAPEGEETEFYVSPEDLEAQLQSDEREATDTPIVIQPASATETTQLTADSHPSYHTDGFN
# Chain of UniProt P09543 (P09543 whole entry, looked up): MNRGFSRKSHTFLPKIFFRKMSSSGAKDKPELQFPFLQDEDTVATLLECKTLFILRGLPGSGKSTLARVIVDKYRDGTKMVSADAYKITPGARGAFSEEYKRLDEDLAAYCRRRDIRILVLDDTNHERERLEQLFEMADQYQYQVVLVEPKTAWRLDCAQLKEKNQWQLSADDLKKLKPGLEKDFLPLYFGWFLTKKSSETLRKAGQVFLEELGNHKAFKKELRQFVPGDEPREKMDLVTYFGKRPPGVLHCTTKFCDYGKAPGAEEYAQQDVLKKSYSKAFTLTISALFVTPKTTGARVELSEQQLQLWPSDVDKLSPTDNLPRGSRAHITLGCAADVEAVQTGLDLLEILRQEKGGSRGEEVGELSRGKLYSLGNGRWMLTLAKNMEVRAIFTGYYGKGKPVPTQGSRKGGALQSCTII
Target,log2 fold change (alvocidib),log2 fold change (Tubastatin A),log2 fold change [1],log2 fold change (defactinib),log2 fold change [2],log2 fold change (encorafenib),log2 fold change [3],log2 fold change (alisertib),log2 fold change [4],log2 fold change (gefitinib),log2 fold change (lapatinib),log2 fold change (pictilisib),log2 fold change (crizotinib),log2 fold change [5],log2 fold change (duvelisib),log2 fold change (gandotinib),log2 fold change (tozasertib),log2 fold change (doramapimod),log2 fold change (bafetinib),log2 fold change [6]
CTPS2 (UniProt Q9NRF8),-0.01,0.015,-0.009,0.01,-0.006,0.01,-0.043,-0.017,0.011,0.011,-0.025,-0.018,-0.004,-0.032,0.016,-0.002,0.009,0.021,0.077,0.003
CUL1 (UniProt Q13616),-0.008,0.008,0.001,-0.019,0.013,0,-0.042,-0.01,0.011,-0.038,-0.007,0.004,0.014,-0.007,0.015,0.03,-0.001,0.01,0.03,-0.002
CMSS1 (UniProt Q9BQ75),0.013,-0.036,-0.02,-0.009,-0.032,0.015,0.024,0.02,0.004,0.025,0.012,0.016,-0.021,0.176,-0.001,-0.086,0.009,0.015,-0.026,-0.015
DHRS3 (UniProt O75911),-0.013,0.105,0.043,-0.006,0.085,-0.044,0.151,-0.006,-0.011,0.071,0.02,-0.051,-0.024,-0.044,-0.025,0.059,-0.043,0.035,-0.032,0.011
COX20 isoform 2 (UniProt Q5RI15),0.102,-0.012,0.01,-0.007,0.06,-0.103,0.022,0.001,-0.033,-0.009,0.016,0.186,0.054,0.455 (active),-0.007,-0.144,-0.053,-0.036,0.144,-0.273
COASY isoform 2 (UniProt Q13057),0.015,-0.124,-0.003,0.064,-0.023,-0.012,0.032,0.023,-0.025,-0.005,-0.01,0.021,-0.084,-0.072,0.004,0.009,-0.022,-0.007,-0.043,0.029
CHEK1 (UniProt O14757),0.01,0.072,-0.063,-0.021,-0.002,0.002,-0.008,0.008,-0.178,0.013,-0.008,-0.003,-0.021,0.174,-0.009,-0.014,0.017,0.04,-0.025,0.015
CNOT6L (UniProt Q96LI5),-0.091,0.022,0.022,0.046,0.013,0.036,0.066,-0.005,0.037,-0.033,-0.03,-0.042,-0.076,-0.251,-0.001,0.065,0.064,0.012,-0.1,0.114
DDX54 isoform 2 (UniProt Q8TDD1),-0.037,-0.047,0.017,-0.05,-0.03,0.084,0.025,0.023,0.006,-0.089,-0.03,0.075,-0.057,-0.025,0.025,0.01,0.035,0.019,0.11,0.101
DNAJC5 (UniProt Q9H3Z4),-0.216,0.062,0.019,0.011,0.054,0.016,-0.057,-0.119,0.019,-0.039,-0.021,0.075,0.007,-0.377 (active),-0.041,0.161,-0.054,0.023,-0.144,0.334 (active)
DOCK8 (UniProt Q8NF50),0.019,-0.098,0.007,0.001,-0.073,0.003,0.05,-0.01,0.014,0.005,-0.032,-0.011,-0.03,-0.002,0.003,-0.097,0.042,0.029,-0.062,0.02
DDA1 (UniProt Q9BW61),0.024,-0.002,0.015,-0.004,0.031,0.013,0.021,-0.024,-0.003,-0.034,0.011,-0.025,0.025,-0.013,-0.013,-0.019,-0.037,0.013,0.011,-0.062
DDB2 (UniProt Q92466),0,0.06,0.041,0.262 (active),0.069,0.079,-0.065,0.045,0.055,-0.131,-0.03,-0.025,-0.025,-0.01,0.014,0.046,-0.026,0.05,0.023,0.008
CSNK1E (UniProt P49674),0.021,-0.159,0.129,-0.017,0.093,-0.032,0.028,-0.034,0.048,0.012,-0.026,0.103,0.004,0.135,-0.016,-0.134,-0.065,0.003,-0.024,-0.061
CNP (UniProt P09543),-0.005,-0.06,0.011,0.028,-0.03,0.02,-0.003,0.029,0,-0.025,0.014,0.015,-0.023,0.002,-0.002,-0.047,0.012,0.039,-0.026,0.022
DEF6 (UniProt Q9H4E7),-0.036,-0.154,0.027,-0.07,0.039,0.019,-0.002,0.097,0.013,-0.01,-0.021,0.057,-0.095,-0.049,0.013,0.032,0.009,0,0.151,0.188
